Legend:
Assay in all cases: cross-link between two proteins; affinity purification or IP with mass spectrometry; cross-linking mass spectrometry
Calreticulin = Calreticulin (UniProt P14211)
Integrin alpha-3 = Integrin alpha-3 (UniProt Q62470)
Integrin alpha-5 = Integrin alpha-5 (UniProt P11688)

Measured: listed as a hit

UniProt Q62470, sequence (Q62470 whole entry): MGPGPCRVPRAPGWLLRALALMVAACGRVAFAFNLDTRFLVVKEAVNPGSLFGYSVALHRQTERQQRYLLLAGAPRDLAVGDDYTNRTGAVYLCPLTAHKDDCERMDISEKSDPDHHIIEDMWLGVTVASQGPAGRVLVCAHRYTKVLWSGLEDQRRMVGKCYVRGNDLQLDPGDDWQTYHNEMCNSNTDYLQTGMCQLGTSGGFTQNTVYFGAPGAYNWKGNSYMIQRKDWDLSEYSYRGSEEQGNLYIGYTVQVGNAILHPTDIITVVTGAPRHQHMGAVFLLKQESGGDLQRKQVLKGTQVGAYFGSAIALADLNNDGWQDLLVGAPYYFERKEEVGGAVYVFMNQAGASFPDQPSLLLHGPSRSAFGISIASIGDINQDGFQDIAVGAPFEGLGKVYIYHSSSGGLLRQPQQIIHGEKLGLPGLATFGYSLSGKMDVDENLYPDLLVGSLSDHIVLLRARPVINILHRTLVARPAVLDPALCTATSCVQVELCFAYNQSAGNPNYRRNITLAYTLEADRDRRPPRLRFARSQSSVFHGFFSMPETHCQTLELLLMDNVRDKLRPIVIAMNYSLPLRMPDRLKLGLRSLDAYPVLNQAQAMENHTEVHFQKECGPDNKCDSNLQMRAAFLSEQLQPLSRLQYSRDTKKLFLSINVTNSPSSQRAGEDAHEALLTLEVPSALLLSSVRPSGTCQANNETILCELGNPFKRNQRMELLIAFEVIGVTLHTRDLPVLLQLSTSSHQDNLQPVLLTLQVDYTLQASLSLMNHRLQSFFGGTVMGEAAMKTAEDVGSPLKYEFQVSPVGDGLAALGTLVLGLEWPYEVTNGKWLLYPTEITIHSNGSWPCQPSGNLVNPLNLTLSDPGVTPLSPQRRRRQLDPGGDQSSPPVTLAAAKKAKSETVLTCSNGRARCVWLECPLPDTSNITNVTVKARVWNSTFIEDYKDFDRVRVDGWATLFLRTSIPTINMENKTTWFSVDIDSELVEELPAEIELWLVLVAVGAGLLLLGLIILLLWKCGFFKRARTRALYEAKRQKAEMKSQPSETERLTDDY
UniProt P11688, sequence (P11688 whole entry): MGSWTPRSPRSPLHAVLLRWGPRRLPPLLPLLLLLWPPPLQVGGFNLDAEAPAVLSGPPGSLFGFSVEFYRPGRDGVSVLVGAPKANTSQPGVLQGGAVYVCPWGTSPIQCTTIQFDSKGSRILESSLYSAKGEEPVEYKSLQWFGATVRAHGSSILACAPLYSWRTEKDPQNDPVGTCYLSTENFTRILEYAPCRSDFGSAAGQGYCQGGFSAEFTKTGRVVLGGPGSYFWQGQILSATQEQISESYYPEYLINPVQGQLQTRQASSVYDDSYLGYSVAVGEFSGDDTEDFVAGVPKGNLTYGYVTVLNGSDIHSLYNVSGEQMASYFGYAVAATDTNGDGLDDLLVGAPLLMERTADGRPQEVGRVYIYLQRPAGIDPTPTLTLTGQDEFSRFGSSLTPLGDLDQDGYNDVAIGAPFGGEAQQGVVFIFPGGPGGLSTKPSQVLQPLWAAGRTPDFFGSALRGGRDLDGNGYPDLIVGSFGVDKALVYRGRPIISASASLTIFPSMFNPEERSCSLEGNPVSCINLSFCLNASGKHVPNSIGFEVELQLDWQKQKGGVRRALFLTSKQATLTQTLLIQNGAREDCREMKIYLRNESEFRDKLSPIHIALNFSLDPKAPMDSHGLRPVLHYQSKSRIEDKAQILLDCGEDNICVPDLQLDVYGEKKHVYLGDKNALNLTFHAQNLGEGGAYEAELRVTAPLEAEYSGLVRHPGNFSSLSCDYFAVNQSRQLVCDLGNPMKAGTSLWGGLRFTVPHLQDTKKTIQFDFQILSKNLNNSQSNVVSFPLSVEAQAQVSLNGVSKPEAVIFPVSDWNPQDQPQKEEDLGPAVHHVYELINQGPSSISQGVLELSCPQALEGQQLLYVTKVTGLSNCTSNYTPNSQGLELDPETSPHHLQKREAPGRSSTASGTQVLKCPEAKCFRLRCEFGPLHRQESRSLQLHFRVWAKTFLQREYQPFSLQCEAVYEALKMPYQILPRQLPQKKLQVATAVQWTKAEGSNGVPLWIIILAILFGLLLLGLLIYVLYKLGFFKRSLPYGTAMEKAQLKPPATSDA
UniProt P14211, sequence (P14211 whole entry): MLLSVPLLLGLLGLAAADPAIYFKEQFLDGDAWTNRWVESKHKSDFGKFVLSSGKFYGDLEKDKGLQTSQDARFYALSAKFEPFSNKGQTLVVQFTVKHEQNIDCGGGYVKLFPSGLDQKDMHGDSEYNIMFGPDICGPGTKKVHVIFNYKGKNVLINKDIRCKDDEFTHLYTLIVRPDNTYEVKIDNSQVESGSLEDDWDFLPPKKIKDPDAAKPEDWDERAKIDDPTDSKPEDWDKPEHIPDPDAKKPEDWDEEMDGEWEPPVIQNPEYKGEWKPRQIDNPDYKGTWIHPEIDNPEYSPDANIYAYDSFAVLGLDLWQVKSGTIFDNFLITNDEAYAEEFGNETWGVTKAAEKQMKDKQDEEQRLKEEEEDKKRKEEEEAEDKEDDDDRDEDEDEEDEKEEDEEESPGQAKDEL

Integrin beta-1, P09055
yes: all assays above
